# Measured values taken from PubChem BioAssay AID686978 (National Center for Advancing Translational Sciences (NCATS), 2013).
# Out of some 420,000 compounds screened, about 64,000 (15%) were called active. Another 27% or so got no clear call; they are omitted. Calls follow the shape of the dose curve; as a rule, active = well fitted inhibition curve with a large enough effect; inconclusive = small, poorly fitted or top-dose-only effect; inactive = flat fitted curve, though single readings scatter. Not all results are given here.
# Experiment: qHTS for Inhibitors of human tyrosyl-DNA phosphodiesterase 1 (TDP1): qHTS in cells in absence of CPT; also: nearly all actives have a fitted effect of over 55% in size
# Conditions: DT40 Tdp1-/- hTDP1 cells, no CPT, ATP luminescence, 48 h; activity change, negative = growth inhibition: at 46.2 µM (top of the series)
# How it was run: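 No-CPT arm: Tdp1-/-;hTDP1 DT40 cells (400/well) plus compounds, incubated ≥48 hr at 37 °C. Readout CellTiter-Glo luminescence.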
# % is scaled to controls: 0 for no effect and ±100 for the full control effect; potency is read from the fitted curve at half-maximal effect.
SMILES,"activity change, negative = growth inhibition",Potency
O=C(COC(=O)c1cccnc1Cl)Nc1ccc(S(=O)(=O)N2CCOCC2)cc1,-14.8% (inactive),–
Cc1ccccc1NC(=O)N1CCCC1C(=O)NCc1ccccc1 (stereo not drawn),22.4% (inactive),–
O=C1OCCOC2CCCc3oc(-c4ccccc4)c1c32 (stereo not drawn),-25% (inactive),–
CC(C)COC(=O)c1ccc(NC(=O)C2C3C=CC(C3)C2C(=O)O)cc1 (stereo not drawn),-23% (inactive),–
CN(C)c1ccc(/C=C/c2c3ccccc3nc3ccccc23)cc1,–,12.6 µM (active)
CCOc1ccc(/C=C/C(=O)OCC(=O)c2ccccc2OC)cc1OC,–,20.6 µM (active)
O=C(CSc1ccsc1[N+](=O)[O-])N1CCCCC1,-9.26% (inactive),–
O=C(Nc1nnc([C@H]2C[C@H](O)[C@@H](CO)O2)s1)c1cccc(Cl)c1,-8.67% (inactive),–
Cn1c2ccccc2c(=O)c2c(O)cccc21,-24.6% (inactive),–
CCC(=O)c1ccc(OCC(O)CN2C(=O)NC(C)(C)C2=O)cc1 (stereo not drawn),5.76% (inactive),–
Cc1ccsc1/C=N/NC(=O)Cc1cc(=O)[nH][nH]1,15.7% (inactive),–
O=c1[nH]c2ccccc2n1C1CCN(CCOc2ccccc2)CC1,–,4.11 µM (active)
CCN1CCCC1Cn1cnc2c([nH]c3cc(OC)ccc32)c1=O (stereo not drawn),-0.0102% (inactive),–
O=c1cc(CO)oc(C(Nc2cccc(C(F)(F)F)c2)c2ccccn2)c1O (stereo not drawn),-7.37% (inactive),–
CC(C)CCNC(=O)Cn1c(=O)oc2cc(S(=O)(=O)N3CC(C)CC(C)C3)ccc21 (stereo not drawn),–,16.4 µM (active)
Cc1cc(/C=N/Nc2ccc([N+](=O)[O-])cn2)c(C)n1-c1cccc(C(=O)O)c1,13.9% (inactive),–
COc1ccc(CCNC(=O)Cn2c(=O)n(CC3CCCO3)c(=O)c3ccccc32)cc1OC (stereo not drawn),-21.2% (inactive),–
CC(=O)NC(c1ccccc1)c1nc(-c2ccccc2C)cs1 (stereo not drawn),-8.95% (inactive),–
COc1cc(/C=C(\C#N)C(=O)Nc2ccc3ccccc3c2)c([N+](=O)[O-])cc1OC,-10.2% (inactive),–
Cn1cnnc1SCC(=O)NNC(=O)COc1ccc(Br)cc1,0.551% (inactive),–
CN(C)S(=O)(=O)c1ccc(Oc2ccc(S(=O)(=O)N(C)C)cc2)cc1,–,18.4 µM (active)
O=C(OCc1nnc(-c2ccccc2)o1)c1ccc2c(c1)C(=O)N(CCc1ccccc1)C2=O,-6.81% (inactive),–
COc1cc(C(=O)Nc2cc(C(F)(F)F)ccc2N2CCOCC2)ccc1O,-18.6% (inactive),–
COc1ccc(-c2nc3cnccn3c2NC2CCCCC2)cc1-c1cccc(Cl)c1,–,25.9 µM (active)
O=S1(=O)CC(N2CCN(CCO)CC2)CN1Cc1cn(Cc2cccc(Cl)c2)nn1 (stereo not drawn),6.99% (inactive),–
COc1ccc(Cl)cc1NC(=O)COc1ccc2c(c1)OCO2,-1.31% (inactive),–

SMILES,"activity change, negative = growth inhibition",Potency
COc1ccccc1-c1nn(Cc2ccccc2)cc1C(=O)N1CCN(c2ncccn2)CC1,–,16.4 µM (active)
Cc1ccccc1N1CCN(CC(=O)NCc2ccc(Cl)cc2)CC1,-29% (inactive),–
O=C(CCNS(=O)(=O)c1ccccc1C(F)(F)F)NCc1ccc2c(c1)OCO2,-0.322% (inactive),–
O=S(=O)(NCCS(=O)(=O)N1CCN(c2ccccc2)CC1)c1ccc(F)cc1,-13.9% (inactive),–
O=C(N/N=C/c1ccccn1)c1ccc(S(=O)(=O)N2CCCCCC2)cc1,-5.03% (inactive),–
O=C(COC(=O)c1cnc(Cl)c(Cl)c1)NCc1ccco1,14.6% (inactive),–
CC(C)[C@@H](C(=O)O)N(Cc1cccc(CN([C@H](C(=O)O)C(C)C)S(C)(=O)=O)c1)S(C)(=O)=O,-13.5% (inactive),–
CN(CC(=O)Nc1ccccc1Cl)C(=O)c1ccccc1SCC(=O)N1CCCC1,-16.5% (inactive),–
O=C(CC1Oc2ccc(Cl)cc2NC1=O)NCc1ccccc1 (stereo not drawn),-3.5% (inactive),–
CC=CCn1c(SCCCc2ccccc2)nc2c1c(=O)[nH]c(=O)n2C,–,20.6 µM (active)
CCOc1ccccc1C(=O)Nc1ccc2c(c1)N(C)C(=O)c1ccccc1S2,–,3.66 µM (active)
CCO[C@@H]1OC(C(=O)N2CCOCC2)=C[C@H](C)[C@H]1CCCO,-6.76% (inactive),–
CC(C)(C)n1ncc2c(=O)n(Cc3ccc(Cl)cc3)cnc21,–,23.1 µM (active)
Cc1ccc(-n2ncc3c(=O)[nH]cnc32)c(C)c1,–,inactive
O=C(Oc1cc(OC(=O)c2ccccc2)c2c(c1)OC(c1ccc(OC(=O)c3ccccc3)c(OC(=O)c3ccccc3)c1)[C@@H](OC(=O)c1ccccc1)C2)c1ccccc1 (stereo partly drawn),-1.82% (inactive),–
CC1CCN(C(=O)CSc2nnc(-c3ccco3)n2N)CC1,2.17% (inactive),–
CCCC(C(=O)N1CCOCC1)N1C(=O)C2C3C=CC(C3)C2C1=O (stereo not drawn),-3.04% (inactive),–
CN(C)C(=O)[C@@H]1C[C@@H](Sc2nc3ccccc3[nH]2)CN1Cc1ccc(Cl)cc1,-22.1% (inactive),–
Cc1ccc(CNC(=O)Nc2nnc([C@H]3C[C@H](O)[C@@H](CO)O3)s2)cc1,17.4% (inactive),–
CCc1nc(SCC(=O)Nc2ccccc2OC)n[nH]1,-4.31% (inactive),–
CS(=O)(=O)NC(=O)CCC/C=C\C[C@H]1C(=O)C[C@@H](O)[C@@H]1/C=C/[C@H](O)COc1ccccc1,-1.9% (inactive),–
OCCNCCCCOc1ccccc1F,-13.5% (inactive),–
CC(C)(C)NC(=O)NC(=O)COC(=O)CCC1CCCCC1,-5.88% (inactive),–
Cc1ccc(NC(=O)Cn2sc3ccccc3c2=O)cc1,–,4.61 µM (active)
CCCNC(=O)C1CCN(c2nc3ccc(C)cc3[nH]2)CC1,-6.49% (inactive),–
O=C(Cn1nc(Cc2cccnc2)c2ccccc2c1=O)NCC1CCCO1 (stereo not drawn),-3.45% (inactive),–

SMILES,"activity change, negative = growth inhibition",Potency
Cc1cccc(C)c1NC(=O)c1ccc(CN2CCc3ccccc3C2)cc1,–,20.6 µM (active)
CCOC(=O)c1ccc(NC(=O)CNC(=O)c2ccco2)cc1,-8.77% (inactive),–
COc1ccccc1NC(=O)CSc1nnc(Cc2cccn2C)n1-c1ccc(F)cc1,-12.2% (inactive),–
Nc1nc(SCC(=O)Nc2ccc(Cl)c([N+](=O)[O-])c2)n[nH]1,-8.59% (inactive),–
CCn1cc(C(=O)NCC(=O)NC(C)(C)CO)c(=O)c2cc3c(cc21)OCO3,-9.68% (inactive),–
COc1ccc(/C(O)=C2/C(=O)C(=O)N(CC3CCCO3)C2c2ccc(OC)c(OC)c2)cc1 (stereo not drawn),5.95% (inactive),–
CCOC(=O)CN1CCC(c2ccccc2)CC1,-7.84% (inactive),–
COc1ccc2oc(=O)c(-c3cn4c(n3)sc3cc(OC)ccc34)cc2c1,-13.4% (inactive),–
O=C(COC(=O)Cc1ccccc1F)NCCc1ccccc1,4.69% (inactive),–
COc1ccc(C2=CC(c3cccc(OC)c3)n3nnnc3N2)cc1 (stereo not drawn),–,29.1 µM (active)
Cn1nc(-c2ccccc2)c2cc([N+](=O)[O-])ccc21,0.26% (inactive),–
CN(C)NC(=O)c1csnc1-c1c(Cl)cccc1Cl,-14.2% (inactive),–
CCCC(=O)OCC(=O)Nc1cc(Cl)ccc1[N+](=O)[O-],-14% (inactive),–
CCCCN(CC)C(=O)C1CCCN(S(=O)(=O)c2cccc3nsnc23)C1 (stereo not drawn),–,18.4 µM (active)
CC(C)(C)NC(=O)CN(C(=O)c1csnn1)c1ccccc1-c1ccccc1,-24.9% (inactive),–
Oc1ccc2ccc3cccc[n+]3c2c1,-17.9% (inactive),–
Cc1cc(Br)cn2c(Cc3ccccc3C(F)(F)F)c(-c3ccc(Cl)cc3)nc12,-22.3% (inactive),–
O=C(Nc1cccc(F)c1)N1CC2(CCN(C(=O)c3csnn3)CC2)C1,-12.5% (inactive),–
c1ccc(NCc2cccc3ccccc23)nc1,2.55% (inactive),–
CCCCCNC(=O)C1c2ccccc2Oc2ccccc21,-20.9% (inactive),–
CSc1ccc(/C=N\NC(=O)CC(=O)NC(C)C)cc1,-2.5% (inactive),–
CCCCCN1CC(O)=C(c2ccccc2)C1=N,-23.7% (inactive),–
O=C(CCc1ccccc1)NCc1ccc2c(c1)CCN2C(=O)c1ccccc1,–,20.6 µM (active)
C#CCOCCOCCOCCNc1nc(N2CCN(C(=O)Cn3cc(CCCCN)nn3)CC2)nc(N2CCN(C(=O)[C@H](CCCCN)n3cc(CCC(=O)O)nn3)CC2)n1,1.14% (inactive),–
CC1CCCCN1CCCNc1ccc(C(CC(N)=O)NC(=O)c2ccccc2)cc1[N+](=O)[O-] (stereo not drawn),1.22% (inactive),–
Cc1ccc(NC(=O)CN2CCc3ccccc3C2)cc1C,0.0925% (inactive),–

SMILES,"activity change, negative = growth inhibition",Potency
O=C(COC(=O)c1ccc(O)cc1O)NC(=O)c1ccccc1,-21.6% (inactive),–
O=C(CN1CCSCC1)N/N=C/c1ccc(F)cc1F,-6.91% (inactive),–
COCCOC(=O)C1=C(C)Nc2nc(C)nn2C1c1ccccc1 (stereo not drawn),-3.63% (inactive),–
O=C(CSc1nc(=O)[nH]c2c1CCCC2)Nc1cc(C(F)(F)F)ccc1Cl,–,16.4 µM (active)
CCCn1nnnc1NCc1ccc(CC)cc1,-10.5% (inactive),–
Cn1cc[n+](C)c1COc1ccc(C=O)cc1,2.67% (inactive),–
CCOC(=O)CNC(=O)CSc1nnnn1-c1cc(C)ccc1C,-6.94% (inactive),–
O=C(CSc1nc2ccccc2[nH]1)Nc1nc(-c2ccccc2)c(-c2ccccc2)o1,-5.95% (inactive),–
CCSc1nc2sc3c(c2c(=O)[nH]1)CC(C)(C)OC3,-19.9% (inactive),–
COc1ccc(CNC(=O)c2ccc(NC(=O)N3CC4CCCN4c4ccccc43)cc2)cc1 (stereo not drawn),–,20.6 µM (active)
Cc1cc2[nH]ncc2cc1NC(=S)NC(=O)c1ccccc1,–,18.4 µM (active)
CCOc1cc(NC(=O)Nc2ccccc2)c(OCC)cc1NC(=O)CC,-29.2% (inactive),–
O=C1c2oc3ccccc3c(=O)c2C(c2cccc(O)c2)N1c1ccccn1 (stereo not drawn),–,20.6 µM (active)
Cc1ccc(C(=O)N(CC(=O)NC2CCCC2)c2ccc(F)cc2)s1,-24.1% (inactive),–
CCOc1ccccc1NC(=O)c1cccnc1,8.78% (inactive),–
Cc1ccc(-c2c[n+](CC(=O)Nc3ccccc3)c3n2CCC3)cc1,–,11.6 µM (active)
O=C(CSc1nnc(C2CC2)n1Cc1ccccc1)Nc1cccnc1Cl,6.73% (inactive),–
CCC(C)NC(=O)C1CCCN(C(=O)NC2CCCCC2)C1 (stereo not drawn),0.165% (inactive),–
O=C(CCNS(=O)(=O)c1ccccc1)NCCSc1ccc(Br)cc1,-13.8% (inactive),–
COc1ccc(Nc2cc(Sc3ccc(OC)cc3)ncn2)cc1,–,16.4 µM (active)
Cc1ccc(Oc2ccc3c(c2)C(=O)N(c2cccc4cccnc24)C3=O)cc1,-7.81% (inactive),–
CCCN1CCN(CCCNC(=O)Cn2nc(CC)n3c(cc4occc43)c2=O)CC1,-3.26% (inactive),–
COc1ccc(-n2nc(C(=O)NCC(=O)N3CCCCCC3)c3ccccc3c2=O)cc1Cl,–,23.1 µM (active)
Cc1nc(SCC(=O)Nc2cc(C)on2)c2c(C)c(C)sc2n1,-14.9% (inactive),–
O=C(C1CCN(C2CCN(Cc3cccc4c3OCO4)CC2)CC1)N1CCOCC1,-10.3% (inactive),–
